# Data from ChEMBL document CHEMBL3988442, “University of Dundee, Small-Polar-MMV Screening Library” (2021).
# Experiments:
# [1] = biological target: T1, Aspartate--tRNA(Asp/Asn) ligase (Mycobacterium tuberculosis (strain ATCC 25618 / H37Rv)) (UniProt P9WFW3); test: Assay for Asp RNA synthetase-1 from Mycobacterium tuberculosis; format: functional; set-up: scale not given: direction of the effect not stated beside the values; settings: 30 µM; also: in the data most compounds retested in dose-response had high values
# T1 sequence (whole entry): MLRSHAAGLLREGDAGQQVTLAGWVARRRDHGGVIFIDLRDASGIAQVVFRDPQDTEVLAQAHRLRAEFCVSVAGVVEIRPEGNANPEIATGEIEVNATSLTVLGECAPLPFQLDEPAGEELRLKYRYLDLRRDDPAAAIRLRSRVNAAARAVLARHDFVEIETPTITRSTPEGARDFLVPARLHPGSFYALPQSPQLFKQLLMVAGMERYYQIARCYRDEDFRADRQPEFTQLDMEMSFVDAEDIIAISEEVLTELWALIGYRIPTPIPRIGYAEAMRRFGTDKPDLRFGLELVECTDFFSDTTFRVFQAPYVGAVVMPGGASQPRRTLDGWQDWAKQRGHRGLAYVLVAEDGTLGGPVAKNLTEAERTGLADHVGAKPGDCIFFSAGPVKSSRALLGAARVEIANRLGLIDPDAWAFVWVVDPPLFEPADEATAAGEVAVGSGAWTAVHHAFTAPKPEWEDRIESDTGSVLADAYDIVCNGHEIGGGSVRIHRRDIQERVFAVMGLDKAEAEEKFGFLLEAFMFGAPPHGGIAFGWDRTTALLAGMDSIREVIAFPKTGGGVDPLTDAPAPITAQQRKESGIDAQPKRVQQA
# [2] = biological target: Shiga toxin 2 (Escherichia coli O157:H7) (UniProt P09385+P09386); test: E. coli 0.157:H7 Shiga Toxin SOP - stx2 screening assay; format: functional; set-up: scale not given: direction of the effect not stated beside the values; settings: 30 µM
smiles,measurement,setting,value
COc1cc(C(=O)N(Cc2ccco2)C2CC2)cc2c1OCCO2,Percent Effect,[1],1.56%
same,Percent Effect,[2],-6.37%
Cc1ccc([C@@H]2CN(C(=O)c3csc(C)n3)C[C@H]2NC(=O)C2CC2)cc1,Percent Effect,[1],-3.36%
same,Percent Effect,[2],15.2%
Cc1cc(C(=O)NCC(C)N2CCc3ccccc32)no1 (stereo not drawn),Percent Effect,[1],-0.278%
same,Percent Effect,[2],-26.5%
CCNC(=O)c1nc2c(s1)CCCN2S(C)(=O)=O,Percent Effect,[1],7.8%
same,Percent Effect,[2],-17.3%
CN(Cc1nnc(C2CC2)n1C)C1CCN(CCc2cccs2)C1 (stereo not drawn),Percent Effect,[1],1.39%
same,Percent Effect,[2],-43.7%
O=C(Nc1nccs1)NC1CCN(Cc2ccccc2)C1 (stereo not drawn),Percent Effect,[1],-1.92%
same,Percent Effect,[2],-17.1%
Cc1ccc([C@@H]2CN(S(=O)(=O)C(C)C)C[C@H]2N(C)C)cc1,Percent Effect,[1],0.183%
same,Percent Effect,[2],12.9%
O=C(c1cccn1Cc1cccs1)N1CCCC1Cn1cccn1 (stereo not drawn),Percent Effect,[1],-0.702%
same,Percent Effect,[2],14.5%
O=C(c1cnccn1)N1CCc2ncnc(-c3cccnc3)c2CC1,Percent Effect,[1],-2.48%
same,Percent Effect,[2],-12.4%
Cc1noc(C2CCC3(CCN(C(=O)c4c(C)noc4C)CC3)O2)n1 (stereo not drawn),Percent Effect,[1],-3.06%
same,Percent Effect,[2],16.1%
CCc1nc(CN2CCCN(C(=O)C(C)COC)CC2)cs1 (stereo not drawn),Percent Effect,[1],-0.303%
same,Percent Effect,[2],-63.3%
CS(=O)(=O)c1ccc(CNC(=O)N2CCC(c3ccccc3)CC2)cc1,Percent Effect,[1],-2.06%
same,Percent Effect,[2],7.64%
CCn1cc(CN2C[C@@H]3CCCN3C[C@@H]2CCSC)c(C)n1,Percent Effect,[1],-0.662%
same,Percent Effect,[2],5.06%
O=S1(=O)CCCN1Cc1coc(-c2cccs2)n1,Percent Effect,[1],-3.68%
same,Percent Effect,[2],0.853%
c1cncc(OCc2noc3c2CN(Cc2ccoc2)CC3)c1,Percent Effect,[1],2.82%
same,Percent Effect,[2],-31.1%
CC(C)C(=O)N1CCN(C(=O)CCc2nnc(-c3ccccc3)o2)CC1,Percent Effect,[1],1.17%
same,Percent Effect,[2],-3.74%
CCC1CN(C(=O)c2ccc(Cl)cc2O)CCN1C(C)C (stereo not drawn),Percent Effect,[1],-3.56%
same,Percent Effect,[2],5.13%
Cc1ccccc1CNC(=O)CN1CCN(Cc2nccn2C)CC1,Percent Effect,[1],8.88%
same,Percent Effect,[2],6.67%
COCCn1nc(C(=O)N2CCCC2c2cccc(F)c2)ccc1=O (stereo not drawn),Percent Effect,[1],2.11%
same,Percent Effect,[2],1.07%
O=C(C1CC1)N1CCN(Cc2coc(-c3ccc(Cl)cc3)n2)CC1,Percent Effect,[1],-1.18%
same,Percent Effect,[2],7.92%
NC(=O)c1csc(C(=O)N2CCCCC2Cn2cccn2)c1 (stereo not drawn),Percent Effect,[1],-1.92%
same,Percent Effect,[2],6.89%
Cc1c(F)cc(C(=O)O)cc1S(=O)(=O)Nc1cccc(C(F)F)c1,Percent Effect,[1],-0.0333%
same,Percent Effect,[2],12.3%
CCc1nccn1C1CCCN(C(=O)CCCNc2ncccn2)C1 (stereo not drawn),Percent Effect,[1],-4.79%
same,Percent Effect,[2],8.61%
Cc1ccsc1CN(C)C(=O)Cn1nc(-c2ccc(F)cc2)oc1=O,Percent Effect,[1],10.3%
same,Percent Effect,[2],-7.45%
CC(C)c1nc(CN2CCCN(Cc3nnc(C4CC4)o3)CC2)no1,Percent Effect,[1],-3.22%
same,Percent Effect,[2],-24.4%
CN1CCN(Cc2cn3c(n2)CN(Cc2cccnc2)CC3)CC1,Percent Effect,[1],1.94%
same,Percent Effect,[2],-10.7%
COc1ccc(CCN2CCN(C(=O)c3scnc3C)CC2)cc1,Percent Effect,[1],0.928%
same,Percent Effect,[2],0.201%
Cc1noc(Cl)c1CCC(=O)N1CCN(c2ncccn2)CC1,Percent Effect,[1],-3.2%
same,Percent Effect,[2],36%
O=C(Nc1cc(C(F)(F)F)c[nH]c1=O)c1ccco1,Percent Effect,[1],-2.75%
same,Percent Effect,[2],5.24%
